Assay outcomes: PubChem, National Center for Advancing Translational Sciences (NCATS)
D2 ag-1 = activates the human D2 dopamine receptor; AID 485358; P14416; activation, % at 2 µM; hit rate 0.53% among 340,000; HEK293 T-REx D2 cells, calcium flux agonist mode;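 active = activation over 3 SD above normal in the single-dose calcium agonist read, cut at about 30% in these data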; note: 0% is about no effect
Target sequence (P14416 whole entry, looked up): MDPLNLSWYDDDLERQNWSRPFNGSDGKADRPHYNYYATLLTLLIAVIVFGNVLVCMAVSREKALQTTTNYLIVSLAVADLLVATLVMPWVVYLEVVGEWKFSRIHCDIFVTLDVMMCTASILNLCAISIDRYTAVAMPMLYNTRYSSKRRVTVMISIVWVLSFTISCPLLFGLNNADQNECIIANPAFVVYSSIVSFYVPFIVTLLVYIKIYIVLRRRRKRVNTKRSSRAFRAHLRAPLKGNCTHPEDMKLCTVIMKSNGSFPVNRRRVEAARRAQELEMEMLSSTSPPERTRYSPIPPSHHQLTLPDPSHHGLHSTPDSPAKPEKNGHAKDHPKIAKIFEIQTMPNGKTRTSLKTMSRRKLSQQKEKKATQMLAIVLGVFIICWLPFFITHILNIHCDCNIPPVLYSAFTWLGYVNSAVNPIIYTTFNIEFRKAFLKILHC
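Agonism is scored from calcium flux in a force-coupled, inducible HEK293 cell line expressing D2, read kinetically for 180 s after compound addition against dopamine controls.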
D2 PAM-1 = D2 dopamine receptor (human) potentiation. P14416. HEK293 T-REx D2, calcium flux, EC20 dopamine potentiation. potentiation, % at 10 µM. hit rate 0.34% among 340,000. AID 485347;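 active = potentiation over 3 SD above the plate norm, cut at about 30% in these data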; note: 0% is about no effect
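Tetracycline-induced HEK293 T-REx cells force-coupled to calcium signalling expressed D2; compounds were pin-added after a 10 s baseline, read kinetically 180 s, then an EC20 dopamine challenge followed with a further 180 s calcium read.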
D2 ag-2 = agonists of human D2 dopamine receptor (beta-arrestin). P14416. AID 624465. DiscoveRx PathHunter D2 beta-arrestin, luminescence, 90 min; 100% = 57 uM dopamine signal. hit rate 0.084% among 360,000. activation, % (concentration not given with the values); in the data active = activation above about 40%; inconclusive = between about 15% and that limit
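Agonist mode: compounds alone added to overnight-plated D2 PathHunter cells for 90 min at 37 C, with 57 uM final dopamine (EC100) defining full response. Beta-arrestin recruitment detected by chemiluminescent reagent, read after 1 h at ambient temperature.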
D2 PAM-2 = potentiates the human D2 dopamine receptor allosterically; P14416; DiscoveRx D2 beta-arrestin cells, luminescence, 90 min; 100% = 57 uM dopamine signal; potentiation, % (no concentration beside the values); hit rate 0.23% among 360,000; in the data active = potentiation above about 50%; inconclusive = mostly about 30% to 49%
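PathHunter beta-arrestin assay in DiscoveRx D2 cells. Compounds were added with an EC20 of dopamine (50 nM final) for 90 min at 37 deg C. Luminescence was read 1 h after detection reagent, with 57 uM dopamine as the EC100 control.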
D2 antagonist = antagonizes the human D2 dopamine receptor; AID 485344; hit rate 2% among 340,000; HEK293 TREx D2 cells, calcium flux, dopamine EC80; P14416; inhibition, % at 10 µM; in the data active = inhibition above about 30%; inactive = below that, where a call was filed; note: 0% is about no effect
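Measurement of antagonist activity uses fluorescent calcium dye in inducible HEK293 T-REx D2 cells: 10 s baseline, compound addition with 180 s read, EC80 dopamine addition with a further 180 s read.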
Numbers without * were called inactive. This is a sample that favours compounds with a hit; in the whole collection about 2.4% have one here.

Results for CN(C)S(=O)(=O)c1ccc(N2CCCC2)c(C(=O)NC2CCC(O)CC2)c1 (stereo not given) ?
D2 ag-1: 1.1; D2 PAM-1: 7.0; D2 ag-2: -4.7; D2 PAM-2: -4.2; D2 antagonist: 5.1

What do the screens show for `CCNc1c2c3c(cccc3n(C)c1=O)C(=O)c1ccccc1-2`?
D2 ag-1: 112.1*; D2 PAM-1: -8.8; D2 ag-2: -0.3; D2 PAM-2: -4.6; D2 antagonist: 21.4

What do the screens show for `Cc1cccc(N2CCN(CCCNC(=O)c3ccc(NC(=O)C4=CSCCO4)cc3)CC2C)c1` (stereo not given)?
D2 ag-1: 16.1; D2 PAM-1: -28.2; D2 ag-2: 1.2; D2 PAM-2: 4.1; D2 antagonist: 36.3*

What do the screens show for `CCOC(=O)c1sc2ncnc(Nc3cccc(C(=O)O)c3)c2c1C`?
D2 ag-1: -0.1; D2 PAM-1: 2.2; D2 ag-2: -3.0; D2 PAM-2: -2.0; D2 antagonist: 24.6

Results for Cc1ccc(Nc2nnc(C)c(=O)[nH]2)cc1 ?
D2 ag-1: -3.0; D2 PAM-1: -3.9; D2 ag-2: 3.8; D2 PAM-2: -4.6; D2 antagonist: 43.2*

How did Nc1ncnc(Nc2ccccn2)c1[N+](=O)[O-] do in these assays?
D2 ag-1: -0.5; D2 PAM-1: 9.3; D2 ag-2: -2.0; D2 PAM-2: -6.7; D2 antagonist: 30.9*

What do the screens show for `COc1ccc(S(=O)(=O)NC(C)C(=O)N2CCCC2)cc1Cl` (stereo not given)?
D2 ag-1: 0.7; D2 PAM-1: 5.0; D2 ag-2: -0.4; D2 PAM-2: -4.1; D2 antagonist: -2.2

What do the screens show for `CC1CCCC(C)N1C(=O)CSc1nnc(C2CCCCC2)o1` (stereo not given)?
D2 ag-1: 0.0; D2 PAM-1: -8.4; D2 ag-2: -4.8; D2 PAM-2: -16.8; D2 antagonist: 90.3*

How did O=C(CCN1CCCCCC1)Nc1cccc(F)c1 do in these assays?
D2 ag-1: 0.5; D2 PAM-1: -20.3; D2 ag-2: -3.3; D2 PAM-2: -18.3; D2 antagonist: -7.3

What do the screens show for `COCCCn1c(SCC(=O)NC2CCCCC2)nnc1-c1ccncc1`?
D2 ag-1: 1.9; D2 PAM-1: -3.6; D2 ag-2: -3.9; D2 PAM-2: inconclusive; D2 antagonist: 1.1

What do the screens show for `Cc1cc(C)cc(Oc2c(C(F)(F)F)oc3cc(OCC(=O)NC4CCCCC4)ccc3c2=O)c1`?
D2 PAM-1: 10.4

How did COC(=O)c1ccc(OCC(O)CN2CCN(C(=O)c3ccco3)CC2)cc1 (stereo not given) do in these assays?
D2 ag-1: -0.5; D2 PAM-1: 5.6; D2 ag-2: inconclusive; D2 PAM-2: 21.9; D2 antagonist: 11.2

Results for CCOC(=O)N1CCN(C(=O)CNC(=O)c2nn(-c3ccc(OC)c(Cl)c3)c(=O)c3ccccc23)CC1 ?
D2 ag-1: -1.3; D2 PAM-1: 42.6*; D2 ag-2: 13.3; D2 PAM-2: 19.3; D2 antagonist: -7.4

How did Fc1cccc(-c2cc3nc4c(c(N5CCC6(CC5)OCCO6)n3n2)CCCC4)c1 do in these assays?
D2 ag-1: -2.0; D2 PAM-1: 32.2*; D2 ag-2: -4.5; D2 PAM-2: 1.1; D2 antagonist: 4.7

What do the screens show for `COc1cccc(CC2(CO)CCCN(Cc3ccc4c(c3)OCCO4)C2)c1` (stereo not given)?
D2 ag-1: 0.4; D2 PAM-1: -27.9; D2 ag-2: -4.6; D2 PAM-2: -5.7; D2 antagonist: 56.2*

What do the screens show for `CC1=Nc2ccccc2/C1=C\c1sc(Nc2ccc(C)cc2)nc1O`?
D2 ag-1: 0.4; D2 PAM-1: -25.7; D2 ag-2: -0.5; D2 PAM-2: -40.7; D2 antagonist: 61.0*

What do the screens show for `CN1CCC(=O)N([C@H](CSc2ccccc2)c2ccccc2)CC1`?
D2 ag-1: -0.8; D2 PAM-1: -18.3; D2 ag-2: -2.9; D2 PAM-2: -17.8; D2 antagonist: 6.0

Results for CC1(C)NC(=O)N(CC(=O)OCC(=O)c2ccc(Cl)s2)C1=O ?
D2 ag-2: -1.8; D2 PAM-2: -7.5

Results for NC1=NC2(CCN(Cc3ccccc3)CC2)n2c(nc3ccccc32)N1 ?
D2 ag-1: -0.5; D2 PAM-1: -32.1; D2 ag-2: -1.8; D2 PAM-2: -16.4; D2 antagonist: 43.2*

What do the screens show for `COc1ccccc1N1CCN(CCCCN2C(=O)C3CCCCN3C2=O)CC1` (stereo not given)?
D2 ag-1: 0.3; D2 PAM-1: -18.2; D2 ag-2: 1.4; D2 PAM-2: -28.1; D2 antagonist: 94.3*

How did NC(=O)C1CC(=O)N(c2ccc(OCc3ccc([N+](=O)[O-])cc3)cc2)C1 (stereo not given) do in these assays?
D2 ag-1: -0.3; D2 PAM-1: 3.6; D2 ag-2: 8.5; D2 PAM-2: 1.5; D2 antagonist: -12.2
